Key:
Experiment in all cases: log2 ratio of Biotin-Ahx-Ub-VS probe labelling (fragment/DMSO); higher = less target engagement (more negative = stronger competition), active = hit call of the paper (q ≤ 0.05, log2 ratio ≤ -1)
Conditions in all cases: compound concentration: 200 uM; treatment time: 3 h
USP42 = target: T1, USP42 (UniProt Q9H9J4)
T1 sequence (whole entry): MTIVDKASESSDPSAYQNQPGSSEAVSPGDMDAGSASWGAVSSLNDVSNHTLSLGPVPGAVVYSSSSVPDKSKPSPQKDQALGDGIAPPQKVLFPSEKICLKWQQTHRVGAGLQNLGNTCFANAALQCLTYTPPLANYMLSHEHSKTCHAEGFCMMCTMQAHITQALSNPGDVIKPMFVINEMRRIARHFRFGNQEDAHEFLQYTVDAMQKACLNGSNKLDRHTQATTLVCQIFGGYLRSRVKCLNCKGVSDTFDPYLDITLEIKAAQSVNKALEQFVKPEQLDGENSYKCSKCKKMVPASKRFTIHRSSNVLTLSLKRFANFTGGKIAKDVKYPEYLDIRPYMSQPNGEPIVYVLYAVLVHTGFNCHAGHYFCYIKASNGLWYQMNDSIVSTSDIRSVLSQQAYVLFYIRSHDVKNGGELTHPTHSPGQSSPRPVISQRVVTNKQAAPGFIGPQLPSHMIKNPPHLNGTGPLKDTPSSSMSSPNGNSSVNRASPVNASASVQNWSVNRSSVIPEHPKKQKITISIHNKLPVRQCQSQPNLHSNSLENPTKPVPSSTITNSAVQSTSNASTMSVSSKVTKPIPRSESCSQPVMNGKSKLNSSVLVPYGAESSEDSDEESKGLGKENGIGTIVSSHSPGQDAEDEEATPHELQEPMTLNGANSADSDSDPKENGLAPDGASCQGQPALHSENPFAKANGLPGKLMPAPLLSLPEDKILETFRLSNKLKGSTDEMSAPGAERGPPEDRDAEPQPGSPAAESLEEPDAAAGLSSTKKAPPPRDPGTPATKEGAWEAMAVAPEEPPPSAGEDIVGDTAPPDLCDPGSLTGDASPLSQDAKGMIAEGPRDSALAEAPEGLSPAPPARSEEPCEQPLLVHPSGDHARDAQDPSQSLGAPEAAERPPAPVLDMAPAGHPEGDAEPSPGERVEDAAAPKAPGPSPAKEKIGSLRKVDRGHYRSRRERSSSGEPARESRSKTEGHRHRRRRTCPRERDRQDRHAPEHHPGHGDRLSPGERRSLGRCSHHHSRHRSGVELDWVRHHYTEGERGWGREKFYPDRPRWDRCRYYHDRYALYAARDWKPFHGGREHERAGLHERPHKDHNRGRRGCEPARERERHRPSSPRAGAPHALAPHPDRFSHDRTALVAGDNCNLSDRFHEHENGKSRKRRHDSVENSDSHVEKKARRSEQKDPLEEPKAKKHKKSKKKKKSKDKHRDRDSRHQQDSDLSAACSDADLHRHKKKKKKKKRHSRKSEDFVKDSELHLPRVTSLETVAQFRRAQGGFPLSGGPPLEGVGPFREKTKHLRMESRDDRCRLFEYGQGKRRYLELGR
Outline: (§1)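 HEK293T lysate in Tris/CHAPS/IGEPAL buffer with protease inhibitors (495 µg per sample) was given fragment at 200 µM or vehicle for 3 h, in triplicate. It then received Biotin-Ahx-Ub-VS at 0.5 µM final for 1 h. Labelled DUBs were NeutrAvidin-enriched, digested with LysC and trypsin, and run by diaPASEF LC-MS/MS. Values are average log2 fragment/vehicle ratios by unpaired t-test on global-median-normalised Spectronaut quantities of proteins with ≥2 unique peptides.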

USP46 = USP46 (UniProt P62068)
Outline: as §1

USP47 = target: T2, USP47 (UniProt Q96K76)
T2 sequence (whole entry): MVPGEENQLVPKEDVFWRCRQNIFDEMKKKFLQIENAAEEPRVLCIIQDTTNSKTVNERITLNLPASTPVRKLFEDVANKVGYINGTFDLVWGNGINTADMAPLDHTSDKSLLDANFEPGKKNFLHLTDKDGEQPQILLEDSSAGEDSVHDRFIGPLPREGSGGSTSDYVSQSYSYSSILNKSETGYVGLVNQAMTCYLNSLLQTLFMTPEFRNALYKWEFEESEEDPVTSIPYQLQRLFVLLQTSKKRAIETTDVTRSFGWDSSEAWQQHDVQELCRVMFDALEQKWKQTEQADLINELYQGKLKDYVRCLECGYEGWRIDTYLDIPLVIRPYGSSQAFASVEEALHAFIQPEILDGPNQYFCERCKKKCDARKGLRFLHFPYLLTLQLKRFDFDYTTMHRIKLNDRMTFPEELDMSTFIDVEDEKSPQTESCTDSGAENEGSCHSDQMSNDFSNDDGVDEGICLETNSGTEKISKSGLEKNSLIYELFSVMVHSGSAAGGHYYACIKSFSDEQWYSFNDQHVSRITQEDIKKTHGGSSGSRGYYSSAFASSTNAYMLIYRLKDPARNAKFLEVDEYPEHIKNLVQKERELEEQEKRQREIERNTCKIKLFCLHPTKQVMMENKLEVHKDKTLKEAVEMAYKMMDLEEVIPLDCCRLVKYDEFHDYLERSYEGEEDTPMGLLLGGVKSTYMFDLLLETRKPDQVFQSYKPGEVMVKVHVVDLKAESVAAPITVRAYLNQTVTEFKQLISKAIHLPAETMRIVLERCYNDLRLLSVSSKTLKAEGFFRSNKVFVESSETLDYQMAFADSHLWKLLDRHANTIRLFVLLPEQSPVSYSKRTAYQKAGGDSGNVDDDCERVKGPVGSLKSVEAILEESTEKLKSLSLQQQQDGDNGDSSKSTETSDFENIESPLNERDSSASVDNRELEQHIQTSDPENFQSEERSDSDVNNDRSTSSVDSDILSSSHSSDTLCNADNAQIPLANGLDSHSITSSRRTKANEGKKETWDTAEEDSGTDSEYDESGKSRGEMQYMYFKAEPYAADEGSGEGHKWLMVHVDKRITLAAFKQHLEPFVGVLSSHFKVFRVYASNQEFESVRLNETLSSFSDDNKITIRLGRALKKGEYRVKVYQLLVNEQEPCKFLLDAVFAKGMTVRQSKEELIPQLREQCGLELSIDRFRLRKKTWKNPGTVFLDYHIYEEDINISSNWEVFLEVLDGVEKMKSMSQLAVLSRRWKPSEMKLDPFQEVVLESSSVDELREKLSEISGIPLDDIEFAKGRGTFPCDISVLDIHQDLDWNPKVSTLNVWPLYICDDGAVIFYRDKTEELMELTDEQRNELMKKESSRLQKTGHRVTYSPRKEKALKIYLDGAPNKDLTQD
Outline: as §1

USP48 = target: T3, USP48 (UniProt Q86UV5)
T3 sequence (whole entry): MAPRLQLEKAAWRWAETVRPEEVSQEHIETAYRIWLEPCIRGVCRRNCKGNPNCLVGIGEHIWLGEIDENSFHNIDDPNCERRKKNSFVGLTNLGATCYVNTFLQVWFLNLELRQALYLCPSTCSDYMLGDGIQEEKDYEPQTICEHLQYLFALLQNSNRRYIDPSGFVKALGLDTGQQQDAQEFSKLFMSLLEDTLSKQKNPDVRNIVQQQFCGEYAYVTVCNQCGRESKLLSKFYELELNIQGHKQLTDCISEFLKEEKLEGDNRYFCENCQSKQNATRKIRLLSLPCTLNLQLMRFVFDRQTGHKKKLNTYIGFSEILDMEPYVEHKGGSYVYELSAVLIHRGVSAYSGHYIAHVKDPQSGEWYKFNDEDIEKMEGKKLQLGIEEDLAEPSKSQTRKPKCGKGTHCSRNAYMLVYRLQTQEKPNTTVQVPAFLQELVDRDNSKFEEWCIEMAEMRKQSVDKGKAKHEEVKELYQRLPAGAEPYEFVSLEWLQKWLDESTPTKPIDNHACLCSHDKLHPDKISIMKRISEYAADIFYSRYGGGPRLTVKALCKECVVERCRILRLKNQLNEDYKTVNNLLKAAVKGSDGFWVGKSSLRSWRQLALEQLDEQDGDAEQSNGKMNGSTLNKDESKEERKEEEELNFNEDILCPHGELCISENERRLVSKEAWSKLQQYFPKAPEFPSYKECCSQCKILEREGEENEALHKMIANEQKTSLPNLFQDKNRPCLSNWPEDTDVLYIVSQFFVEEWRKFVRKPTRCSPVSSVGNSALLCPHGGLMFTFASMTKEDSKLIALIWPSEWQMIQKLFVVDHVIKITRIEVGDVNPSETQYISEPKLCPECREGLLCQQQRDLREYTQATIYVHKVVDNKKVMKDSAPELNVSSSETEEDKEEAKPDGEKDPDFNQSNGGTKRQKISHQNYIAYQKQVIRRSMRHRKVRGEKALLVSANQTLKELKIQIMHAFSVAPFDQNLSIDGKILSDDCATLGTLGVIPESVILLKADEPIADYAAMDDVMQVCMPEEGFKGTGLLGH
Outline: as §1

USP5 = target: T4, USP5 (UniProt P45974)
T4 sequence (whole entry): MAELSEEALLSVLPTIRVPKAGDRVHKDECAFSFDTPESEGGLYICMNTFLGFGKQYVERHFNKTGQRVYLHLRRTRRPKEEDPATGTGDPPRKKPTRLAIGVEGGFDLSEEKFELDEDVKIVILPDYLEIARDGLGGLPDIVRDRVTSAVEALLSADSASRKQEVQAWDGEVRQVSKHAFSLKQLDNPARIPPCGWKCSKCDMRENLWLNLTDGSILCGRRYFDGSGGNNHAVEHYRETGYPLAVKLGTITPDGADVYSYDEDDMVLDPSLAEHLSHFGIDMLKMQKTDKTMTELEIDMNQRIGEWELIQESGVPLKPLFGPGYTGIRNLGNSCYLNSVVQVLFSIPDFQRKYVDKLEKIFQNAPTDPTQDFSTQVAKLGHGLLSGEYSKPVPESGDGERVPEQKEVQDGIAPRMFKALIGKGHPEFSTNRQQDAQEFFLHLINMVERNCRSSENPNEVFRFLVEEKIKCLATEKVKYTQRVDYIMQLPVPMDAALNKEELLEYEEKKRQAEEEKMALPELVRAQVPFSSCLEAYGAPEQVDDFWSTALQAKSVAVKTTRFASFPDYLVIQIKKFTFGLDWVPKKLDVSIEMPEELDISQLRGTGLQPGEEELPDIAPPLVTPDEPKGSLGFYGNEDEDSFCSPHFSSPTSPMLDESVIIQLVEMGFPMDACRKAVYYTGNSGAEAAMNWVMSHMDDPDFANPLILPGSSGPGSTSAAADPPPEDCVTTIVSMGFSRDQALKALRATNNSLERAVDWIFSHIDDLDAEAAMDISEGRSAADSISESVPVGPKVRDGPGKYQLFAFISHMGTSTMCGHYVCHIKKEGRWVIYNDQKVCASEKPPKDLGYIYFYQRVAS
Outline: as §1

USP54 = USP54 (UniProt Q70EL1)
Outline: as §1

USP7 = USP7 (UniProt Q93009)
Outline: as §1

USP8 = target: T5, USP8 (UniProt P40818)
T5 sequence (whole entry): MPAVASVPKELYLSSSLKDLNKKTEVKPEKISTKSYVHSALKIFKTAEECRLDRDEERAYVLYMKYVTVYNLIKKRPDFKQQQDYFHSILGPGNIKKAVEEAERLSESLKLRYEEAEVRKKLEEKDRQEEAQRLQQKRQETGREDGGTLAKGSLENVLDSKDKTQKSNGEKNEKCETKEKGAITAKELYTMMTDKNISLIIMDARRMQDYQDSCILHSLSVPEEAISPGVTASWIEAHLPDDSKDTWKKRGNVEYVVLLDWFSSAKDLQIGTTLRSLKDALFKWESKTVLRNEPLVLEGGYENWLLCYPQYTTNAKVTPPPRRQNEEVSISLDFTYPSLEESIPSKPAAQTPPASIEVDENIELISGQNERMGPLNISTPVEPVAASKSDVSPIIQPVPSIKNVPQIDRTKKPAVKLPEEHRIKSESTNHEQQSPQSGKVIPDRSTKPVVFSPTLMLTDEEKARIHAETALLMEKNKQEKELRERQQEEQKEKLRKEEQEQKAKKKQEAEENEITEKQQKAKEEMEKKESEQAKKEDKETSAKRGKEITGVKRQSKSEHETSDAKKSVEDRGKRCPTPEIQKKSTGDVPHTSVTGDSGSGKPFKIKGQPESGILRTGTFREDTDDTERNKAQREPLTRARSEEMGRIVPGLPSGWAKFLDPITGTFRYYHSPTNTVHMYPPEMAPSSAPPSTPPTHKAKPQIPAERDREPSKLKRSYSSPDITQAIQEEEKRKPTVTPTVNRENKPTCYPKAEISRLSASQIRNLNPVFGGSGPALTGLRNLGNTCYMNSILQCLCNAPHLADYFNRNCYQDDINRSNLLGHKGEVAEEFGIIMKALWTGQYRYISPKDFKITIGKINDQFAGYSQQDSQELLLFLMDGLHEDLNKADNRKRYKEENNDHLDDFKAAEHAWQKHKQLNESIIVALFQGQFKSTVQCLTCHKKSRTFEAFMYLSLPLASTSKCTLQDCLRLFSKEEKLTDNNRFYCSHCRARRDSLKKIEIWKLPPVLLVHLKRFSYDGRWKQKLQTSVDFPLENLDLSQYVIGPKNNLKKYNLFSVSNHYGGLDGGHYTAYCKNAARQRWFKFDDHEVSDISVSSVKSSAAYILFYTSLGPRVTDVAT
Outline: as §1

Measured: log2 ratio of Biotin-Ahx-Ub-VS probe labelling

USP7, sequence (Q93009 whole entry, looked up): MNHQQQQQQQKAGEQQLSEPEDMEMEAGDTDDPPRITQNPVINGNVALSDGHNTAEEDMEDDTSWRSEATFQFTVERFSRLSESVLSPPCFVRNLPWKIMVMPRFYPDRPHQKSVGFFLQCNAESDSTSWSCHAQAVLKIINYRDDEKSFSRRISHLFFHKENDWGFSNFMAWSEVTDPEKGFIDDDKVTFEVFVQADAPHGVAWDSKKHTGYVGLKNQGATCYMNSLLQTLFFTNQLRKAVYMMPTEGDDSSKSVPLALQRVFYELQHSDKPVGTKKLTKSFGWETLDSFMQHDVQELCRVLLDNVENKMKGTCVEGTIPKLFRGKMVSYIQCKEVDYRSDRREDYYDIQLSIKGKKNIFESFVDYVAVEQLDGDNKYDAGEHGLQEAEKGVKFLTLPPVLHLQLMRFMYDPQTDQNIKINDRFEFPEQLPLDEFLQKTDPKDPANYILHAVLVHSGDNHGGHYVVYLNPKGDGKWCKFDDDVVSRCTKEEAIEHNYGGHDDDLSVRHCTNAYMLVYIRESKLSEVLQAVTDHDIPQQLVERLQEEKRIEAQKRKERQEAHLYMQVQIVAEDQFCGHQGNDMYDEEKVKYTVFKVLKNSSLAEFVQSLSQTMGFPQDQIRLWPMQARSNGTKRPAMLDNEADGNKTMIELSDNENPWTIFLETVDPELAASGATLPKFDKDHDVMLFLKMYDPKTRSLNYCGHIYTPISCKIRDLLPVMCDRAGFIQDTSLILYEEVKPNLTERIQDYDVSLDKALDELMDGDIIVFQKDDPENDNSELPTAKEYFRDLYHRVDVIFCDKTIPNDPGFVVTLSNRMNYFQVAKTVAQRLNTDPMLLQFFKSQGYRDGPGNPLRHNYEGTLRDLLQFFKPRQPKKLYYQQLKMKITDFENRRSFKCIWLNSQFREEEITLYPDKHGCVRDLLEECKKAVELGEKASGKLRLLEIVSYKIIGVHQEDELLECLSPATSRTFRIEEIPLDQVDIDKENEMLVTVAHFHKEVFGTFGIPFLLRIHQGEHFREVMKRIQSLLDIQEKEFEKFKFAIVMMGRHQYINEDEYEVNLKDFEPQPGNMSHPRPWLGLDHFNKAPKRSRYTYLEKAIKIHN
USP54, sequence (Q70EL1 whole entry): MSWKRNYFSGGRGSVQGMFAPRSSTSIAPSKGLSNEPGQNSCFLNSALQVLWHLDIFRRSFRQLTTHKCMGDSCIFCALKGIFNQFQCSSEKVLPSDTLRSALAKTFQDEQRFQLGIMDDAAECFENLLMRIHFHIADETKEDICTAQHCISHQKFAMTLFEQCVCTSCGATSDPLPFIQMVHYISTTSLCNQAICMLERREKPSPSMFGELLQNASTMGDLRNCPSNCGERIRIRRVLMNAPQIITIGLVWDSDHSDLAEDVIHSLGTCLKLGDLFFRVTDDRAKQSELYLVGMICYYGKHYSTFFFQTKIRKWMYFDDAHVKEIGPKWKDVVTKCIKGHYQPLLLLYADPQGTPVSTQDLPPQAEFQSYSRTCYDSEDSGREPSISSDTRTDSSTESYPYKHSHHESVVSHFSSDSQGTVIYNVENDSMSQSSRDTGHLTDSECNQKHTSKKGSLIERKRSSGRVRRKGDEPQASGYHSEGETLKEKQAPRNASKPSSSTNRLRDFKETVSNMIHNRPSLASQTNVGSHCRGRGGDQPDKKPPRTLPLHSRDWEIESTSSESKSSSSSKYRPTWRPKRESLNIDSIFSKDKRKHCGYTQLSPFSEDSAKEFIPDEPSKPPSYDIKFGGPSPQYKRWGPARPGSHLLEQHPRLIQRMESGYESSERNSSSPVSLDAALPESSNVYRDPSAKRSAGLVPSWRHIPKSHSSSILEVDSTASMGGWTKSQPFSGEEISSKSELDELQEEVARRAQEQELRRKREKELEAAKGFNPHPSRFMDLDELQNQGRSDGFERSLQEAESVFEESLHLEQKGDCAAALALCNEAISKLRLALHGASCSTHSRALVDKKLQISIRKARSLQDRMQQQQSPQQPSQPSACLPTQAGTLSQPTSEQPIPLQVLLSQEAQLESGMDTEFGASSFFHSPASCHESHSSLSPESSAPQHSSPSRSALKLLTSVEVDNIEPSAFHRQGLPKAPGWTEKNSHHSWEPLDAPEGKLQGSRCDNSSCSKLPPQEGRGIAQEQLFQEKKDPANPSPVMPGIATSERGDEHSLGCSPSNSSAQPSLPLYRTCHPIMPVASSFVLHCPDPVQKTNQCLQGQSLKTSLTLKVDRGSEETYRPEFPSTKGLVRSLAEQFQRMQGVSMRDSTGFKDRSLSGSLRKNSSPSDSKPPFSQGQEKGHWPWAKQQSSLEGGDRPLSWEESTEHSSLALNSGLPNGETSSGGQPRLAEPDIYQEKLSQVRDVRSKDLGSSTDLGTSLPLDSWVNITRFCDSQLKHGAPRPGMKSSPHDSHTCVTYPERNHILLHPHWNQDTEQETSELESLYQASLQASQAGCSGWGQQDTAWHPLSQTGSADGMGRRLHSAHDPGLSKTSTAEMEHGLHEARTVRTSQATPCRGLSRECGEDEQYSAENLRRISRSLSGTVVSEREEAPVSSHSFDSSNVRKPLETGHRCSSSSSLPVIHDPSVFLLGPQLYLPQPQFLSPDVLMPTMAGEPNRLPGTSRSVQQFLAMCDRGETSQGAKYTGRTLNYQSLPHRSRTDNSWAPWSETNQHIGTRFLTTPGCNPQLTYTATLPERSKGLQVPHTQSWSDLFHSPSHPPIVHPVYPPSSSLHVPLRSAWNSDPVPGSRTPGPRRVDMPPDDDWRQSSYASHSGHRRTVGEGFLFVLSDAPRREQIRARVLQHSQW
USP46, sequence (P62068 whole entry): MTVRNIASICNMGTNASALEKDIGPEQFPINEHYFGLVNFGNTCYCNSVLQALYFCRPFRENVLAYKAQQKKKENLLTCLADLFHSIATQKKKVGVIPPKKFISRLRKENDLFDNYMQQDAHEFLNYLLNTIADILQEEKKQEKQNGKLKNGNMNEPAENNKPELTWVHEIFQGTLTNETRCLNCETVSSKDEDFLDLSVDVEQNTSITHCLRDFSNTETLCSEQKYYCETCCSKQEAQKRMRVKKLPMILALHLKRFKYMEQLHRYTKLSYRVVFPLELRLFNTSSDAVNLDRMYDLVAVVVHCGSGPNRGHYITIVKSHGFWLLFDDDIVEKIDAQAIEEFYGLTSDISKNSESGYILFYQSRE

O=C(CCl)N(Cc1ccsc1)C1CC1
active: USP48 -1.14 | USP7 -1.25
inactive: USP42 -0.0609 | USP46 0.201 | USP47 -0.631 | USP5 0.243 | USP54 0.171 | USP8 0.0752

From the supplement of paper PMC11732987, “Enantioselective OTUD7B fragment discovery through chemoproteomics screening and high-throughput optimisation” (Communications Chemistry, 2025)
